{"source": "PubChem BioAssay (NCATS)", "note": "Records with an inconclusive call do not appear. Active and inactive are the calls of the source. Calls follow the shape of the dose curve; as a rule, active = well fitted cell-killing curve with a large enough effect; inconclusive = small, poorly fitted or top-dose-only effect; inactive = flat fitted curve, though single readings scatter. Potency is read from the fitted curve at half-maximal effect.", "data": [{"assay": "Cell Viability - LYMP2-012 (AID 982);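 also: cellular ATP by luciferase luminescence where a drop means cytotoxicity; cells exposed to compound for one day before reading; nearly all actives have a fitted effect of over 55% in size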;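 as to activity change, negative = cytotoxicity: 0% = DMSO only and full loss = 92 µM tetraoctylammonium bromide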", "settings": "LYMP2-012 lymphoblastoid cell viability qHTS; series mostly up to 92.2 µM; activity change, negative = cytotoxicity: at the top concentration", "from_the_text": "NIH Chemical Genomics Center [NCGC]\nNIH Molecular Libraries Screening Centers Network [MLSCN]\nNational Institutes of Environmental Health Sciences [NIEHS]\nNational Toxicology Program [NTP]\nWe have developed a 1536-well cell-based assay for quantitative high throughput screening (qHTS) against a number of cell lines to determine in vitro cytotoxicity of small molecules. This particular assay uses a human lymphoblastoid cell line (LYMP2-012) purchased from Coriell Institute for Medical Research.\nNCGC Assay Protocol Summary:\nThe CellTiter-Glo luminescent cell viability assay (Promega) is a homogeneous method to measure the number of viable cells in culture. The end point readout of this assay is based on quantitation of intracellular ATP, an indicator of metabolic activity, using the luciferase reaction. Luciferase catalyzes the oxidation of beetle Luciferin to oxyluciferin and light in the presence of ATP. The luminescent signal is proportional to amount of ATP present.\nUsing the CellTiter-Glo luminescent cell viability assay, the amount of cellular ATP was measured in the lymphoblastoid cell line with complete culture medium following compound treatment for 24 hours. The assay was performed in opaque white Kalypsys 1536-well plates. In the screen, tetraoctylammonium bromide was used as positive control. Library compounds were measured for their ability to cause acute toxicity in the cell line, as reflected by a decrease in intracellular ATP levels, in a concentration-dependent manner. […] AC50 values were determined from concentration-response data modeled with the standard Hill equation.\nqHTS protocol for CellTiter Glo lymphoblastoid cellular assay\n[Step] [Parameter] [Value] [Description]\n1. Reagent; 5 uL; 2500 lymphoblastoid cells/well\n2. Time; 5 hr; 37 C incubation\n4. Controls; 23 nL; Tetraoctylammonium bromide 6.4pM to 92 uM\n5. Time; 24 hr; 37 C incubation\n6. Reagent; 5 uL; CellTiter Glo reagent\n7. Time; 30 min; Room Temperature\n8. Detection; Luminescence; Viewlux plate reader\nKeywords: cell viability, cytotoxicity, lymphoblastoid cell line, luminescence, NTPHTS, NTPHTS_NCGC, NIEHS, DSSTox, MLSMR, MLSCN, NIH Roadmap, qHTS, NCGC", "values": [{"smiles": "Cc1ncc([N+](=O)[O-])n1CCO", "activity change, negative = cytotoxicity": "-4.26% (inactive)"}, {"smiles": "CC1=NN(c2ccccc2)C(=O)C1", "activity change, negative = cytotoxicity": "-17.7% (inactive)"}, {"smiles": "NNC(=O)c1ccncc1", "activity change, negative = cytotoxicity": "-3.64% (inactive)"}, {"smiles": "O=C(N[C@H](CO)[C@H](O)c1ccc([N+](=O)[O-])cc1)C(Cl)Cl", "activity change, negative = cytotoxicity": "7.31% (inactive)"}, {"smiles": "Cc1cc(NS(=O)(=O)c2ccc(N)cc2)no1", "activity change, negative = cytotoxicity": "0.567% (inactive)"}, {"smiles": "CCc1cc(C(N)=S)ccn1", "activity change, negative = cytotoxicity": "-6.35% (inactive)"}, {"smiles": "Cc1noc(NS(=O)(=O)c2ccc(N)cc2)c1C", "activity change, negative = cytotoxicity": "-2.87% (inactive)"}, {"smiles": "Cc1ccnc2c1NC(=O)c1cccnc1N2C1CC1", "activity change, negative = cytotoxicity": "-9.2% (inactive)"}, {"smiles": "NC(N)=NC(N)=NCCc1ccccc1", "activity change, negative = cytotoxicity": "-14.3% (inactive)"}, {"smiles": "Cc1nnc(NS(=O)(=O)c2ccc(N)cc2)s1", "activity change, negative = cytotoxicity": "-11.6% (inactive)"}, {"smiles": "CN(C)c1ccc(C(=C2C=CC(=[N+](C)C)C=C2)c2ccc(N(C)C)cc2)cc1", "Potency": "1 µM (active)"}, {"smiles": "C[C@]12C=CC(=O)C=C1CC[C@@H]1[C@@H]2C(=O)C[C@@]2(C)[C@H]1CC[C@]2(O)C(=O)CO", "activity change, negative = cytotoxicity": "-7.72% (inactive)"}, {"smiles": "CC[C@H](C)C(=O)O[C@H]1C[C@@H](C)C=C2C=C[C@H](C)[C@H](CC[C@@H]3C[C@@H](O)CC(=O)O3)[C@H]21", "activity change, negative = cytotoxicity": "-21% (inactive)"}, {"smiles": "O=C(O)c1cc(=O)[nH]c(=O)[nH]1", "activity change, negative = cytotoxicity": "-1.64% (inactive)"}]}]}
